Data published in PubChem BioAssay.
The source made the active and inactive calls.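 Rule for the calls, unless noted: active = inhibition of the reporter signal at or above 50%; inactive = inhibition below 50%.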

How the values were obtained:
[1] = inhibitors of TNFa-induced NFkB p65 translocation, primary screen, imaging, HUVEC, MLSMR starter and 10KST1 sets (AID 438;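 active = inhibition above 20% together with a positive visual image hit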;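 note: compound added about 3h40 before a 20 min TNFalpha stimulation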;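 for inhibition: signal is the nuclear over cytoplasmic p65 intensity ratio per well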); details: HUVEC TNFa-induced p65 nuclear translocation; cell count: measured here: nuclei count (cytotoxicity indicator), at 2.08 µM; inhibition: at 2 µM, stronger effect = higher value, 0% TNFa-plus-vehicle, 100% no-TNFa wells
[2] = inhibitors of mutant huntingtin aggregation, primary screen, imaging, exon1htt(103Q)mCFP cells, high-content imaging (AID 483;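 active = visual image review flags a hit and inhibition of aggregation exceeds 20%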;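 note: compound exposure lasted 3 days before fixation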;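 for nuclei count: percent of the per-plate median nuclei count of sample wells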); details: exon1htt(103Q)mCFP cell line, aggregate imaging, at 2 µM; inhibition of aggregation: stronger effect = higher value; nuclei count: measured here: cell count, toxicity
[3] = inhibitors of E-selectin induction by TNFa, primary screen, imaging, HUVEC, immunofluorescence, MLSMR starter and 10KST1 sets (AID 487;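 active = visually confirmed hit in the image check and inhibition above 20%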;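 for inhibition: signal is fraction of cell area covered by stained E-selectin grains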;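 for nuclei count: 100% = median nuclei count of all wells on the same plate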); details: HUVEC TNFalpha-induced E-selectin immunofluorescence imaging, at 2 µM; inhibition: stronger effect = higher value; nuclei count: measured here: cell number, toxicity
[4] = target: Voltage-gated potassium channel subunit beta-2 (Rattus norvegicus) (UniProt P62483); assay: KvBeta enzyme negative modulators, primary screen, biochemical, NADPH fluorescence (AID 622;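 active = fluorescence slope higher than the sample average by over 3 SD, cut at about -0.22 in these data, passing the limit was not always enough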;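 note: slope of raw intensity against log time taken from 70 to 1610 s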); details: recombinant KvBeta, 4-cyanobenzaldehyde reduction, at 10 µM, stronger effect = higher value
[5] = target: Voltage-gated potassium channel subunit beta-2 (Rattus norvegicus) (UniProt P62483); assay: KvBeta positive modulators, primary screen, biochemical, NADPH fluorescence (AID 623;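 active = NADPH fluorescence slope more negative than the mean of all samples by about 3 SD, 99.7% confidence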;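 note: fluorescence intensity change per second fitted from 20 to 320 s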); details: Recombinant KvBeta, NADPH fluorescence decrease slope, 10 min; at 10 µM; stronger effect = lower value
[6] = target: Alpha-2C adrenergic receptor (Homo sapiens) (UniProt P18825); assay: modulators of alpha2C/GIRK thallium flux, primary screen, cell-based, HEK293 alpha2C/GIRK1/2 (AID 624;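 active = fluorescence slope after compound addition differing from the mean of all screened samples at 99.7% confidence, in either direction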;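 note: slope of fluorescence ratio to pre-addition baseline per second over 15 to 24 s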); details: thallium flux BTC fluorescence, at 10 µM, actives lie on both sides
[7] = inhibitors of Sendai virus-induced IRF3 signaling, primary screen, TLR/RLR signaling modifier project, cell-based, Sendai virus stimulus, luciferase, 10K MLSCN set (AID 602276;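 active = inhibition at or above 50% at 10 µM; inactive = inhibition below 50%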;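 note: firefly luciferase from ISG56 promoter only with Renilla not read in this screen; 0% = Sendai virus plus DMSO and 100% = medium plus DMSO without virus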); details: HEK293 RL24 IRF3 luciferase reporter, at 10 µM, stronger effect = higher value
[8] = inhibitors of poly I:C-induced TLR3 signaling, primary screen, cell-based, poly I:C stimulus, luciferase, 10K MLSCN set (AID 602277); details: HEK293-TLR3 RL24 IRF3 luciferase reporter, at 10 µM, stronger effect = higher value

Sequence of Voltage-gated potassium channel subunit beta-2 (Rattus norvegicus) (P62483 whole entry, looked up): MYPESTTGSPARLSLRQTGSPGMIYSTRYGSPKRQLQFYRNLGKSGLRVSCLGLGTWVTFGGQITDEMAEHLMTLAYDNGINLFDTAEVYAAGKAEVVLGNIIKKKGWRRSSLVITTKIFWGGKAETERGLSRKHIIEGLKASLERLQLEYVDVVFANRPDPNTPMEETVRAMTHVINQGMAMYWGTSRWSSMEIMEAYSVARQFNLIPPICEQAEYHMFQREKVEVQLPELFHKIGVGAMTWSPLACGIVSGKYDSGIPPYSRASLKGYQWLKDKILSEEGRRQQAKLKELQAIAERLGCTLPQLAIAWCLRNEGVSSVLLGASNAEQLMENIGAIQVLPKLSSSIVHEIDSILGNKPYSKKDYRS
Sequence of Alpha-2C adrenergic receptor (Homo sapiens) (P18825 whole entry, looked up): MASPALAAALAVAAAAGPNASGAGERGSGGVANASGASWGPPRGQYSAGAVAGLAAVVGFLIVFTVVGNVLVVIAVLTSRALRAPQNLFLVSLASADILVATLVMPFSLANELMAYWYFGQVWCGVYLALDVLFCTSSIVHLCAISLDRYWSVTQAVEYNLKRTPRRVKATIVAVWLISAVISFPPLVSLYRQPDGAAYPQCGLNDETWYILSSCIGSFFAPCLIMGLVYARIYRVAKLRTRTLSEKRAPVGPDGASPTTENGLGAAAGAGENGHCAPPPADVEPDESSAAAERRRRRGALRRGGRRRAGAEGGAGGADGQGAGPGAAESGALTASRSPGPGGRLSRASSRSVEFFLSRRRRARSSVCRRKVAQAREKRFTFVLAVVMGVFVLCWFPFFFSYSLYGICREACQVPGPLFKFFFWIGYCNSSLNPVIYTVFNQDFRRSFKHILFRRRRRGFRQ

Row | SMILES | cell count [1] | inhibition [1] | inhibition of aggregation [2] | nuclei count [2] | inhibition [3] | nuclei count [3] | fluorescence slope [4] | NADPH fluorescence slope [5] | slope [6] | inhibition [7] | inhibition [8]
1 | CCC(=O)Nc1ccc(NC(=O)c2cccc(OC)c2)nc1 | 742 | -7.5% (inactive) | -5.7% (inactive) | 105% | -92.8% (inactive) | 160% | -0.465 (inactive) | 1.2e-05 (inactive) | 0.00556 (inactive) | -60.4% (inactive) | -106% (inactive)
2 | c1ccc(CC2CCN(c3nc4ccccc4n4nnnc34)CC2)cc1 | 373 | -13.8% (inactive) | -7.8% (inactive) | 102% | -63.7% (inactive) | 114% | -0.312 (inactive) | -3.7e-05 (inactive) | 0.00583 (inactive) | 7.26% (inactive) | 13.6% (inactive)
3 | COc1ccc(C(N)=O)cc1N | 413 | 2.5% (inactive) | -8.6% (inactive) | 98.3% | -40.2% (inactive) | 118% | -0.45 (inactive) | 2.7e-05 (inactive) | 0.00578 (inactive) | -5.97% (inactive) | 8.78% (inactive)
4 | Cc1ccccc1C(=O)NC1CCN(Cc2nnnn2CCc2ccccc2)CC1 | 597 | -10.4% (inactive) | -10.6% (inactive) | 107% | 0.8% (inactive) | 102% | -0.491 (inactive) | -3.4e-05 (inactive) | 0.0062 (inactive) | 5.02% (inactive) | 33.8% (inactive)
5 | CCCN(Cc1cc2ccc(C)cc2[nH]c1=O)C(=O)c1cccnc1 | 779 | 2.6% (inactive) | -34.8% (inactive) | 104% | -5.8% (inactive) | 109% | -0.46 (inactive) | 1.6e-05 (inactive) | 0.00624 (inactive) | 11.3% (inactive) | 27.1% (inactive)
6 | CNC(=O)CSc1nnc(-c2cc3c(C)nn(-c4ccccc4)c3s2)n1C | 428 | 4.3% (inactive) | 2.8% (inactive) | 74.6% | -35.6% (inactive) | 118% | -0.405 (inactive) | 4.5e-05 (inactive) | 0.00659 (inactive) | -6.24% (inactive) | -6.6% (inactive)
7 | CCN1CCN(C(=O)Cn2ncc3ccsc3c2=O)CC1 | 697 | -1.8% (inactive) | 27.4% (inactive) | 96.5% | -54.3% (inactive) | 120% | -0.571 (inactive) | -8e-06 (inactive) | 0.00578 (inactive) | 3.05% (inactive) | 26.3% (inactive)
8 | Cc1cc(C)n(-c2cc(N3CCOCC3)nc(-c3ccccc3)n2)n1 | 323 | -14% (inactive) | -20.5% (inactive) | 105% | -59.2% (inactive) | 114% | -0.385 (inactive) | -1.3e-05 (inactive) | 0.00416 (inactive) | 6.61% (inactive) | 12.6% (inactive)
9 | O=C1CCCc2c1cc(C(=O)NCCCN1CCOCC1)c(=O)n2-c1ccc(Cl)cc1 | 568 | 2.5% (inactive) | 0.1% (inactive) | 99.5% | -2.6% (inactive) | 122% | -0.546 (inactive) | -4e-05 (inactive) | 0.00614 (inactive) | 10.7% (inactive) | 45.8% (inactive)
10 | O=C(CCSc1nc(-c2ccco2)cc(C(F)(F)F)n1)NCCc1ccccc1 | 491 | -8.3% (inactive) | -16.1% (inactive) | 106% | 23.2% (inactive) | 104% | -0.387 (inactive) | -3.6e-05 (inactive) | 0.00564 (inactive) | -7.29% (inactive) | -52.7% (inactive)
11 | Cc1cc(C(=O)NCCCN2CCN(C3CCCCC3)CC2)n(-c2ccccc2)n1 | 685 | -2.2% (inactive) | -2.4% (inactive) | 101% | -70.3% (inactive) | 114% | -0.588 (inactive) | -2.7e-05 (inactive) | 0.00679 (inactive) | -18.1% (inactive) | 17.8% (inactive)
12 | COc1ccccc1OCCSc1nc2ccccc2c(=O)[nH]1 | 361 | 3.5% (inactive) | -4.7% (inactive) | 89.3% | -49.6% (inactive) | 86.8% | -0.35 (inactive) | -5.3e-05 (inactive) | 0.00628 (inactive) | -4.62% (inactive) | -5.54% (inactive)
13 | O=S(=O)(c1cc(Cl)ccc1Br)N1CCOCC1 | 450 | 10.6% (inactive) | -0.6% (inactive) | 90.7% | -192% (inactive) | 133% | -0.431 (inactive) | -7.3e-05 (inactive) | 0.00323 (inactive) | 6.91% (inactive) | 35.8% (inactive)
14 | COc1ccc(N2CCN(C(c3cccs3)c3nnnn3C3CCCC3)CC2)cc1 (stereo not drawn) | 219 | 12.7% (inactive) | 1.6% (inactive) | 104% | -10.3% (inactive) | 88.2% | -0.614 (inactive) | -1.5e-08 (inactive) | 0.00587 (inactive) | 1.77% (inactive) | 11.1% (inactive)
15 | Cc1noc(/C=C/N(C)C)c1S(=O)(=O)N1CCCC(C(=O)NCCC2=CCCCC2)C1 (stereo not drawn) | 518 | 0.9% (inactive) | -2.1% (inactive) | 105% | -25.3% (inactive) | 115% | -0.548 (inactive) | -1.2e-05 (inactive) | 0.00579 (inactive) | 1.59% (inactive) | -0.365% (inactive)
16 | CCCN1C2CCCC1CC(NC(=O)Nc1cccc(C(C)=O)c1)C2 (stereo not drawn) | 418 | -10.3% (inactive) | -17% (inactive) | 97% | -138% (inactive) | 180% | -0.637 (inactive) | 1.7e-05 (inactive) | 0.00567 (inactive) | 23.1% (inactive) | 37.8% (inactive)
17 | CCOC(=O)Cc1ccc(NS(=O)(=O)c2ccc(SC)cc2)cc1 | 326 | -7.2% (inactive) | -3.4% (inactive) | 97.6% | -95.5% (inactive) | 109% | -0.494 (inactive) | -6.8e-05 (inactive) | 0.00542 (inactive) | -2.4% (inactive) | 9.62% (inactive)
18 | O=C(NCc1cccs1)C1CC(=O)N(c2ccccc2)C1 (stereo not drawn) | 345 | -0.5% (inactive) | 11.8% (inactive) | 98.2% | -28.7% (inactive) | 84% | -0.625 (inactive) | 3.2e-06 (inactive) | 0.00459 (inactive) | 2.75% (inactive) | 4.93% (inactive)
19 | O=S(=O)(c1ccc(S(=O)(=O)N2CCN3CCCC3C2)cc1)N1CCCC1 (stereo not drawn) | 575 | -5.3% (inactive) | 31.8% (inactive) | 49.8% | 34.6% (inactive) | 85% | -0.359 (inactive) | -3.4e-05 (inactive) | 0.00601 (inactive) | 6.16% (inactive) | 28.2% (inactive)
20 | O=c1[nH]c(SCc2ccc(F)cc2)nc2c1cnn2-c1ccc(F)cc1 | 652 | -31% (inactive) | -8.4% (inactive) | 95.8% | -0.1% (inactive) | 110% | -0.57 (inactive) | 1e-05 (inactive) | 0.00683 (inactive) | -21.2% (inactive) | -12.1% (inactive)
21 | CCCC(=O)OCCn1c(Br)nc2c1c(=O)[nH]c(=O)n2C | 627 | -9.1% (inactive) | -10% (inactive) | 127% | -46.5% (inactive) | 121% | -0.509 (inactive) | -3.2e-05 (inactive) | 0.00531 (inactive) | 20.4% (inactive) | 15.6% (inactive)
22 | CN(CCc1ccccn1)c1ncnc2[nH]ncc12 | 591 | 8.1% (inactive) | -1.4% (inactive) | 71.8% | 55.8% (active) | 63.8% | -0.325 (inactive) | -3.6e-05 (inactive) | 0.0053 (inactive) | -24.6% (inactive) | -53.4% (inactive)
23 | CCOC(=O)C(C#N)C(c1cccnc1)c1c(C)[nH][nH]c1=O (stereo not drawn) | 710 | -7.5% (inactive) | -3.8% (inactive) | 93% | -131% (inactive) | 101% | -0.325 (inactive) | -3.9e-05 (inactive) | 0.0052 (inactive) | 6.49% (inactive) | 9.18% (inactive)
24 | Cc1c(NC(=O)c2ccc(Br)o2)c(=O)n(-c2ccccc2)n1C | 366 | -5.9% (inactive) | -13.4% (inactive) | 114% | -74% (inactive) | 129% | -0.436 (inactive) | -2.6e-05 (inactive) | 0.00344 (inactive) | 9.74% (inactive) | 34.3% (inactive)
25 | O=C(CSc1nnc(-c2c[nH]c3ccccc23)o1)N(Cc1ccccc1)c1ccc(F)cc1 | 295 | -6.1% (inactive) | 1% (inactive) | 95.3% | -20.3% (inactive) | 119% | -0.6 (inactive) | -2.1e-05 (inactive) | 0.00713 (inactive) | -15.4% (inactive) | -35.1% (inactive)
26 | CC(C)NC(=O)c1ccc2c(c1)nnn2C | 836 | 8.2% (inactive) | 4.8% (inactive) | 104% | -59.5% (inactive) | 116% | -0.471 (inactive) | 2.3e-05 (inactive) | 0.0055 (inactive) | -4.12% (inactive) | 11.6% (inactive)
27 | O=C(NC12CC3CC(CC(C3)C1)C2)N1CCN(C(=O)C2CCCO2)CC1 (stereo not drawn) | 434 | -10.3% (inactive) | -18.6% (inactive) | 100% | -186% (inactive) | 0.2% | -0.392 (inactive) | -7.1e-05 (inactive) | 0.00603 (inactive) | 18% (inactive) | 11.1% (inactive)
28 | COc1ccc(-c2nnc(SCC(=O)c3cc(C)n(Cc4cccs4)c3C)o2)cc1 | 497 | -13.7% (inactive) | -13.1% (inactive) | 97.7% | -129% (inactive) | 161% | -0.559 (inactive) | 5.5e-05 (inactive) | 0.00615 (inactive) | -5.7% (inactive) | -11.8% (inactive)
